PubChem BioAssay (NCI)
The panel holds about 83,000 compounds, 20% with a hit somewhere; the sample as a whole holds those more often.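 Compound tested at a single concentration for 48 hours in 96-well plates; a percent growth value below 10 was scored as active.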 Values without a mark were called inactive. Calls of active or inactive are those of the source.

What follows are molecules tested on TK-10 renal (assay: NCI-60 one-dose screen, 48 h (100 = growth as untreated, 0 = no growth, -100 = all killed)). Settings: 10 µM unless noted.

| Structure (SMILES) | growth |
| --- | --- |
| Cn1c(/C(C#N)=C/c2ccc3ccccc3c2)cc2ccccc21 | 106% |
| Cn1cc(-c2nc(-c3c[nH]c4ncccc34)cs2)c2cc(F)ccc21 | 23.2% |
| CC(=O)N1N=C(c2ccc(C)cc2)CC1c1ccc(Oc2ccc(Br)cc2)cc1 (centres undefined) | 71.1% |
| NC1=NN=C2N(N)C(=O)c3cnn(-c4ccccc4)c3N2c2nc(-c3ccccc3)cc(-c3ccccc3)c21 | 116% |
| Fc1ccc2nc(-c3cc(-c4ccc5c(c4)OCO5)n[nH]3)[nH]c2c1 | 75.9% |
| CN(C)c1ccc(-c2ccc(-c3ccc(C(=N)N)c(F)c3)s2)cc1 | -85.5% (active) |
| Cc1c(C)c2c(c(C)c1NC(=O)CCCCCCC(=O)O)CCC(C)(CCCC(C)CCCC(C)CCCC(C)C)O2 (centres undefined) | 87.6% |
| Cc1cc(C)nc(NC(N)=NCCc2ccccc2)n1 | 75.6% |
| C=C(C)[C@@H]1CC[C@]2(C(=O)O)CC[C@]3(C)[C@H](CC[C@@H]4[C@@]5(C)C/C(=C/c6ccc(OC)cc6)C(=O)C(C)(C)[C@@H]5CC[C@]43C)[C@@H]12 | 24.5% |
| COc1ccc2[nH]cc(-c3nc(-c4c[nH]c5ncccc45)cs3)c2c1 | 31.9% |
| CCc1ccc(-c2ccc(Nc3ccccc3)nn2)cc1S(N)(=O)=O | 116% |
| Cn1cccc1/C=C1/SC(=S)N(CCc2ccc(O)cc2)C1=O | 110% |
| CN1CCN(CCOc2ccc(-c3cnc4c(-c5ccccc5F)cnn4c3)cc2)CC1 | 71% |
| O=c1c(CNc2ccc(S(=O)(=O)Nc3ncccn3)cc2)coc2ccccc12 | 106% |
| Cc1ccc(-c2nc([P+](c3ccccc3)(c3ccccc3)c3ccccc3)c(N3CCOCC3)o2)cc1 | 20.8% |
| O=C1OC(c2ccc(Cl)c(Cl)c2)=C/C1=C/c1cccc([N+](=O)[O-])c1 | 179% |
| COc1ccccc1-n1cnc(N)c1C(=O)c1cc(OC)c(OC)c(OC)c1 | 80.8% |
| COc1ccc2c(c1)C/C(=C\c1cc(-c3ccc4c(c3)OCO4)n[nH]1)C2=O | 162% |
| CN(C)CCCC1(c2ccc(F)cc2)OCc2cc(-c3ccc(C(F)(F)F)nc3)ccc21 (centres undefined) | 82.4% |
| O=c1c(CNc2ccc(S(=O)(=O)Nc3nccs3)cc2)coc2ccccc12 | 103% |

| Structure (SMILES) | growth |
| --- | --- |
| Cc1ccc2c(c1)c(-c1nc(-c3c[nH]c4ncccc34)cs1)cn2C | 81.5% |
| CC1(C)C(=O)/C(=C\c2ccco2)C[C@]2(C)[C@H]3CC[C@@H]4[C@@H](C(=O)/C=C/c5ccco5)CC[C@@]4(C)[C@]3(C)CC[C@@H]12 | 107% |
| Cc1ccc(-c2nc([P+](c3ccccc3)(c3ccccc3)c3ccccc3)c(N3C[C@H]4C[C@H](C3)c3cccc(=O)n3C4)o2)cc1 | 98.8% |
| C=C(C)[C@@H]1CC[C@]2(CN)CC[C@]3(C)[C@H](CC[C@@H]4[C@@]5(C)CCC(=O)NC(C)(C)[C@@H]5CC[C@]43C)[C@@H]12 | 114% |
| Nc1c(Cl)cc(N=Nc2ccccc2)cc1Cl | 12.8% |
| CC(=O)O[C@H]1CC[C@]2(C)[C@H]3C(=O)C=C4[C@@H]5C[C@](C)(C(=O)N6CCCNCC6)CC[C@]5(C)CC[C@@]4(C)[C@]3(C)CC[C@H]2C1(C)C | -14.3% (active) |
| CCCCCC1CCCCN1C(=O)OCC (centres undefined) | 100% |
| Cn1cc(-c2nc(-c3c[nH]c4ncccc34)cs2)c2cc(Br)ccc21 | 63.5% |
| O=C(N/N=C\c1ccccc1O)C1CC1 | 118% |
| COc1ccc(OCC(CO)N2CCN(c3ccccc3)CC2)cc1 (centres undefined) | 109% |
| Cn1cc(-c2nc(-c3c[nH]c4ncccc34)cs2)c2ccccc21 | 56.9% |
| CC1(C)CC[C@]2(C(=O)Nc3ccccn3)CC[C@]3(C)C(=CC[C@@H]4[C@@]5(C)C/C(=C/c6ccncc6)C(=O)C(C)(C)[C@@H]5CC[C@]43C)[C@@H]2C1 | 77.4% |
| C=C(C)[C@@H]1CC[C@]2(C(=O)O)CC[C@]3(C)[C@H](CC[C@@H]4[C@@]5(C)C/C(=C/c6cccc(I)c6)C(=O)C(C)(C)[C@@H]5CC[C@]43C)[C@@H]12 | 29.6% |
| Oc1cccc2oc(=S)[nH]c12 | 106% |
| CC(=O)O[C@H]1CC[C@@]2(C)C(=CC[C@@H]3[C@@H]2CC[C@]2(C)C(=O)N(O)C(=O)C[C@@H]32)C1 | 101% |
| COc1ccc2c(c1)c(-c1nc(-c3c[nH]c4ncccc34)cs1)cn2C | 60.3% |
| O=C(O)c1cccc2c1Cc1cc([N+](=O)[O-])ccc1-2 | 123% |
| CCOc1ccc(NC(=O)c2ccccc2-c2ccccc2C(=O)O)cc1 | 110% |
| O=c1c2sc3ncc(Br)cc3c2ncn1-c1cccc(Cl)c1 | 73.6% |
